From PubChem BioAssay
The list is not random: actives were taken first. Their share in the collection is about 1.6%.
KCNQ2 inh = inhibitors of rat KCNQ2 potassium channel; AID 2156; 310,000 tested, 1.1% active; B-score at 10 µM; CHO-K1 KCNQ2, FluxOR thallium flux, 20 min; active compounds read low; O88943;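 active = fluorescence ratio B-score at most minus 3 library SDs, with starting brightness B-score within 2 library SDs, cut at about -5.5 in these data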
KCNQ2 pot = potentiators of rat KCNQ2 potassium channel; CHO-K1 KCNQ2, FluxOR thallium flux fluorescence; active compounds read high; B-score at 10 µM; 310,000 tested, 0.54% active; AID 2239;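 active = fluorescence ratio B-score at least 3 SD of library B-scores, with initial fluorescence B-score within 3 of them, cut at about 5.3 in these data; same plate scores as AID 2156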;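 note: B-score of peak minus minimum over baseline fluorescence ratio after K+ and Tl+ stimulus; positive B-score means potentiation of KCNQ2 with more thallium influx and brighter signal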
Large screens that a line does not name were inactive.

COc1cccc(/C=N/NC(=O)CSc2ccccc2C)c1OC	none (no result: KCNQ2 pot)
COc1ccc(C(=O)Nc2ccccc2N2CCOCC2)cc1Br	KCNQ2 inh -6.3
Cc1ccc(O)c(NC(=O)CCC2CCCCC2)c1	none
O=C(O)COc1c(-c2ccco2)oc2ccccc2c1=O	none
C[C@@H](C(=O)NCCc1ccc(F)cc1)N1C(=O)N2CCc3c([nH]c4ccccc34)[C@@]2(C)C1=O	KCNQ2 inh -6.3
COCCn1cc(C(=O)NCCN(C)C)c2c3ccccc3n(C)c2c1=O	none
Cc1nc2c(C(=O)NCCc3ccccc3Cl)c[nH]n2c(=O)c1Cl	KCNQ2 pot 7.2
COc1ccccc1NCCC(=O)OCC(=O)NC1CCCCCC1	none
Cc1cc(C)c2c(=O)n(CC(=O)NCCCN3CCN(c4ccccc4F)CC3)sc2n1	KCNQ2 inh -9.9
CCOC(=O)C(C)(C)N(Cc1ccccc1C)S(=O)(=O)c1ccc(Cl)c([N+](=O)[O-])c1	KCNQ2 inh -7.2
O=C(CNS(=O)(=O)c1ccc(Br)s1)N1CCC(N2CCCCC2)CC1	none (no result: KCNQ2 pot)
CCCCOc1ccc(C(=O)NCC(=O)NC2CCN(Cc3ccccc3)CC2)cc1	none
CCOC(=O)CSc1nc(-c2cccs2)nc2c1c(=O)n(C)c(=O)n2C	none (no result: KCNQ2 pot)
COc1ccc(C(C)(C)C)cc1NC(=O)c1cc(S(=O)(=O)N(C)C)ccc1N1CCCC1	none (no result: KCNQ2 pot)
CC1CCN(C(=O)CSc2ccc(-c3ccc(F)cc3)nn2)CC1	none
CCC1(c2ccc(F)cc2)NC(=O)N(CC(=O)N2CC(=O)Nc3ccccc32)C1=O (stereo not drawn)	none
CCC[C@@H](CNC)NC[C@H](Cc1ccccc1)NCCCCc1ccccc1	KCNQ2 inh -6
Cn1c(=O)c(C(=O)NCCc2ccccc2)c(O)c2ccccc21	none (no result: KCNQ2 pot)
COc1ccc(NC(=O)c2cccc(N3C(=O)NC4CC3(C)Oc3ccccc34)c2)cc1 (stereo not drawn)	none (no result: KCNQ2 pot)
Cc1ccc(N/C=C/C(=O)c2cccs2)cc1C	none (no result: KCNQ2 pot)
Brc1csc(C=Nc2ccc3c(c2)OCCOCCOCCOCCO3)c1	none
COc1ccc(CNC(=O)C(c2ccc(C)o2)N(Cc2cccs2)C(=O)Cc2cccs2)cc1 (stereo not drawn)	KCNQ2 inh -6.43
COc1ccc2oc(=N)c(C(=O)Nc3ccc(C)cc3)cc2c1	none (no result: KCNQ2 pot)
COc1ccc(CNC(=O)COC(=O)CO/N=C(\C)c2ccc3c(c2)OCO3)cc1	none
O=c1c2ccc([N+](=O)[O-])cc2ncn1Cc1ccccc1C(F)(F)F	none
COc1ccc(C(CCNCc2ccc(F)cc2)c2ccc(F)cc2)cc1 (stereo not drawn)	KCNQ2 inh -7.19
Cc1nn2c(SCC(=O)c3cccs3)cc(C(C)(C)C)nc2c1-c1ccccc1	KCNQ2 pot 19.6
COc1ccc(/C=C2/SC(=S)N(NS(=O)(=O)c3ccccc3)C2=O)cc1	none
CCOCCOC(=O)Cn1cnc2scc(-c3ccc(C)cc3)c2c1=O	none (no result: KCNQ2 pot)
CCCCn1cnc2c(c1=O)c1nc3ccccc3nc1n2Cc1ccc2c(c1)OCO2	none
O=C(NCCN1CCN(Cc2ccccc2)CC1)c1ccc(CS(=O)(=O)c2ccc(Br)cc2)o1	none
O=C(OCC(=O)N1c2ccccc2Sc2ccccc21)C1CC(=O)N(Cc2ccco2)C1 (stereo not drawn)	none (no result: KCNQ2 pot)
CCc1nc(SCc2ccccc2C)n[nH]1	none
Cc1ccc(OCCCCN(C)Cc2ccccc2)c(Br)c1	none (no result: KCNQ2 pot)
Cc1nc(NC(=O)C23CC4CC(CC(C4)C2)C3)sc1Cc1ccc2c(c1)OCO2	KCNQ2 pot 21
CSCCC(NC(=O)c1ccccc1Cl)C(=O)N1CCN(C(c2ccccc2)c2ccccc2)CC1 (stereo not drawn)	KCNQ2 inh -7.2
O=c1c2ccccc2ncn1-c1cccc(Br)c1	none
Cc1ccc(NC(=O)N(Cc2ccco2)C(C)c2ccco2)cc1C (stereo not drawn)	KCNQ2 inh -5.9
Cc1cccc(OCCCn2c(=O)sc3ccccc32)c1	none (no result: KCNQ2 pot)
CCCCNC(=O)CCSc1ccc(C)cc1	none (no result: KCNQ2 pot)
CC(C)(C)c1ccc(C(=O)NC(=S)Nc2nc3c(s2)CCCC3)cc1	KCNQ2 pot 8.5
O=C(c1cnn2c(C(F)F)cc(-c3ccccc3)nc12)N1CCc2ccccc2C1	KCNQ2 inh -6.3
O=C1C=CC(=O)N1N(c1ccccc1)c1ccccc1	KCNQ2 inh -6.2
FC(F)(F)c1nnc(-c2ccccc2)nc1Oc1ccc(Cl)cc1Cl	KCNQ2 inh -7.72
CC1=CC(C)(C)N2C(=O)C3(SCC(=O)N3c3ccc(F)cc3)c3cc(C)cc1c32 (stereo not drawn)	KCNQ2 inh -6
CCc1nc(C(N)=O)c2[nH]c(=O)n(-c3ccc(OC)cc3OC)c2n1	none
CC(=O)c1ccc(OCCCC(=O)OCC(=O)Nc2ccc3[nH]c(=O)[nH]c3c2)cc1	none
CCOC(=O)COc1nc(-c2ccccc2)cc(-c2ccco2)c1C#N	none
O=C(Oc1ccc2ccc(O)cc2c1)c1ccccc1Cl	none (no result: KCNQ2 pot)
CCOC(=O)N1CCN(C(=O)c2cnn3c(C(F)F)cc(-c4ccc(C)cc4)nc23)CC1	none
O=C(CN(Cc1ccccc1Cl)C(=O)c1csnn1)NC1CCCC1	none
CC(=O)c1cccc(N(CC(=O)Nc2ccccc2C(=O)N2CCCC2)S(C)(=O)=O)c1	none
Cc1ccc(NC(=O)C2CCN(S(=O)(=O)c3ccc(N4CCCC4=O)cc3)CC2)cc1Cl	none
CC(C)C(c1nnnn1C1CCCCC1)N1CCc2ccccc21 (stereo not drawn)	none (no result: KCNQ2 pot)
CCN(c1ccc(NC(=O)COC(=O)CCc2cc(OC)c(OC)c(OC)c2)cc1)C(C)C	none (no result: KCNQ2 pot)
Cc1ccc(C(c2nnnn2C2CCCCC2)N2CCc3ccccc32)cc1 (stereo not drawn)	KCNQ2 inh -5.6
COc1cc2c(cc1OC)CN(CC(=O)Nc1ccc(Cl)c(S(=O)(=O)N(C)C)c1)CC2	none (no result: KCNQ2 pot)
Cc1cc(NC(=O)c2ccc([N+](=O)[O-])cc2)n(C)n1	none
CC#C[C@]1(O)CC[C@H]2[C@@H]3CCC4=CC(=O)CCC4=C3[C@@H](c3ccc(N(C)C)cc3)C[C@@]21C	KCNQ2 inh -5.9
COc1cc(CNCCc2c[nH]c3ccccc23)cc(Cl)c1OCC(N)=O	none
CC(C)(C)c1nc2ccccc2c2nnc(SCC(=O)NCc3ccco3)n12	KCNQ2 inh -6.47
O=Cc1ccccc1-c1cn(CCCOCc2ccccc2)nn1	none (no result: KCNQ2 pot)
COc1ccc2oc(C(=O)N(C)Cc3ccc4c(c3)OCCO4)c(C)c2c1	KCNQ2 inh -6.7
Cc1ccc(/C=C/C(=O)c2ccccc(=O)c2O)c(C)c1	KCNQ2 pot 5.9
O=C(NCc1ccc(Cl)cc1)C1CC(O)CN1S(=O)(=O)c1ccc(Cl)cc1 (stereo not drawn)	none (no result: KCNQ2 pot)
Cc1cccc(NC(=S)NNC(=O)c2cc3c(s2)CCC(C)C3)c1C (stereo not drawn)	KCNQ2 pot 8.5
Cc1c(Cl)cccc1NC(=O)CS(=O)(=O)c1ccccc1	none (no result: KCNQ2 pot)
O=C1c2ccccc2NC(c2ccccc2)N1Cc1ccco1 (stereo not drawn)	none (no result: KCNQ2 pot)
COc1ccc(C(c2nnnn2Cc2ccccc2)N2CCN(c3nc4ccccc4s3)CC2)cc1OC (stereo not drawn)	none (no result: KCNQ2 pot)
Cc1[nH]c2ccc(C(=O)N3CCCC3)cc2c1C	none
O=c1c2[nH]c3cccc(Cl)c3c2ncn1Cc1ccco1	none
Nc1c(-c2ccccc2)c(CSc2nc3ccccc3[nH]2)nn1-c1cccc(Cl)c1	KCNQ2 inh -5.6
Cc1ccc(S(=O)(=O)NCC(=O)N(c2ccccc2)C(C(=O)NCc2ccccc2)c2ccco2)cc1 (stereo not drawn)	KCNQ2 inh -6.89
COC(=O)c1c(-c2c(Cl)cccc2Cl)noc1NC(=O)NN1CCOCC1	none (no result: KCNQ2 pot)
O=C(NC(=S)Nc1nc2c(s1)CCCC2)c1ccccc1	none
